# Assay outcomes as filed in PubChem BioAssay.
# Avidin fluor: compound fluoresces at 488/530 nm on avidin beads | compound fluorescence 488/530 nm, flow cytometry; active compounds read high | AID 1775 | fluorescence (KMESF) at 10 µM | 220,000 tested, 0.38% active; in the data active = fluorescence above about 47
# RGS7-Gao: regulators of human RGS7-Galphao interaction. 220,000 tested, 0.35% active. Multiplexed bead flow cytometry, RGS7-Galphao binding; actives lie on both sides. binding response (% of control), % at 10 µM. AID 1439. P09471; in the data active = binding response below about 49% or above about 150%; inconclusive = no clear call, values can overlap the other calls; inactive = in between;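 note: fluorescent Galphao held in activated GDP-AlF4 state binding bead-coupled RGS7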
# Target sequence (P09471 whole entry, looked up): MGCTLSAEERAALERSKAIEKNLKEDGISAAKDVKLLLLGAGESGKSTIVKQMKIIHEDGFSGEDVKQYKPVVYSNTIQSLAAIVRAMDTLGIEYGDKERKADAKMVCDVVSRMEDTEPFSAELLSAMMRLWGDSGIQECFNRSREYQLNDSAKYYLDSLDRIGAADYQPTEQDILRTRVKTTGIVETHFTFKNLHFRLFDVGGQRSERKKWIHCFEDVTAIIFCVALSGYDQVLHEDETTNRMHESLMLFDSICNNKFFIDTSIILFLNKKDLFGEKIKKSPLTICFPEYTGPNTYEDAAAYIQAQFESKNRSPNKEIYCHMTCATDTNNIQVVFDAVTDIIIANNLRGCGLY
# GSH fluor: GSH bead compound fluorescence profile. 190,000 tested, 0.25% active. fluorescence (KMESF) at 10 µM. AID 1776. GSH beads flow cytometry, compound fluorescence 488/530 nm; active compounds read high; in the data active = fluorescence above about 89;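 note: glutathione beads carrying GST-tagged Bcl family fusion proteins plus one bare bead set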
# RGS16-Gao: modulates binding between human RGS16 and Galphao; O15492+P09471; bead-based flow cytometry RGS16-Galphao binding, fluorescence; actives lie on both sides; binding response (% of control), % at 10 µM; 220,000 tested, 0.38% active; AID 1441; call rule not given here;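 note: Galphao activated by GDP with aluminum fluoride before binding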
# RGS8-Gao: human RGS8-Galphao interaction regulation; 220,000 tested, 0.34% active; response (percent of control binding), % at 10 µM; multiplexed bead flow cytometry, RGS8-Galphao binding; actives lie on both sides; in the data active = response below about 60% or above about 140%; inactive = in between;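 note: Galphao activated as the GDP aluminium fluoride complex binding bead-coupled RGS8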
# RGS4-Gao reg: modulates binding of RGS4 to human Galphao; Multiplexed bead flow cytometry; actives lie on both sides; binding response (% of control), % at 10 µM; 220,000 tested, 0.33% active; AID 1415; in the data active = binding response below about 49% or above about 150%; inactive = in between;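 note: fluorescent Galphao activated with aluminum fluoride binding bead-coupled RGS4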
# A number is an active result; n = inactive; u = inconclusive; x = no result given. A selection: hits, their analogues and other compounds. The true share with any hit is near 1.2%.
SMILES,Avidin fluor,RGS7-Gao,GSH fluor,RGS16-Gao,RGS8-Gao,RGS4-Gao reg
CC(=O)Nc1cc2c(=O)n(Cc3ccccc3)c(C)nc2cc1N1CCOCC1,52,n,n,n,n,n
CCOc1ccc2nc(NC(=O)c3cccc(-c4cc5ccccc5oc4=O)c3)sc2c1,74,n,n,n,n,n
CCOC(=O)C1=C(Cc2ccc(C)cc2)C(=O)c2ccccc2C1=O,n,n,226,n,n,n
COc1ccccc1-c1noc(-c2cc(OC)c(OC)c(OC)c2)n1,n,n,n,n,n,n
CN(C)S(=O)(=O)c1cccc(NC(=O)COC(=O)CCOc2ccccc2)c1,88,u,n,n,n,n
O=C(NC1CCCCCC1)C1Cc2ccccc2CN1C(=O)c1ccco1 (stereo not drawn),n,u,n,n,n,n
C=C(C)c1cccc(C(C)(C)NC(=O)NCCCn2ccnc2)c1,50,n,n,n,n,n
COc1ccccc1NC(=O)CC(c1ccc(OC(C)C)cc1)c1ccccc1OC (stereo not drawn),n,n,n,n,n,n
CCOc1ccc(NC(=O)N(C2CCCC2)C2CCN(C(C)=O)CC2)cc1,n,n,n,n,n,n
COc1ccc(C2C(C(=O)Nc3cc(OC)c(OC)c(OC)c3)c3ccccc3C(=O)N2C)cc1OC (stereo not drawn),n,n,n,n,n,n
Cc1cc(C)n(-c2ncnc3sc(C)c(C)c23)n1,53,n,n,n,n,n
O=C(Nc1ccccc1N(C(=O)c1ccco1)S(=O)(=O)c1cccs1)c1ccco1,n,n,275,n,n,n
COC(=O)Nc1ccc2c(c1)OCO2,n,n,100,n,n,n
Cc1c(NC(=O)CNCc2ccc3c(c2)OCO3)c(=O)n(-c2ccccc2)n1C,n,u,x,n,n,n
COc1cc(/C=C2\C(=O)N(c3ccc(NC(C)=O)cc3)N=C2c2ccccc2)ccc1O,131,u,n,n,n,n
Cc1ccc(NC(=O)c2ccccc2CCc2ccccc2)c(C)c1,56,n,n,n,n,n
O=C1NC(=O)C(CC(=O)N(c2ccccc2)C2(C(=O)NC3CCCC3)CCCCC2)N1 (stereo not drawn),52,n,n,n,n,n
Cc1cc(-c2ccccc2)oc(=O)c1NC(=O)c1ccccc1,n,n,n,n,n,n
CC(C)N(CC(N)=O)C(=O)c1sc2cc(F)ccc2c1Cl,n,n,n,n,n,n
Cc1cccc(C)c1N1CCc2cn[nH]c21,48,n,n,n,n,n
COc1ccc2c(c1)c1ncn(CCCN3CCOCC3)c(=O)c1n2C,n,n,n,n,n,n
COc1ccc(-n2cc(CNCC3CC(=O)N(C4CC4)C3)c(-c3ccccc3Cl)n2)cc1 (stereo not drawn),n,n,n,n,n,n
Cc1nc2ccccn2c1-c1nnco1,47,n,n,n,n,n
O=C(Nc1ccc2oc(=O)ccc2c1)c1ccc(-c2cccc([N+](=O)[O-])c2)o1,65,u,x,n,n,n
COc1ccccc1-c1nn2c(=O)cc(C)nc2s1,n,n,254,n,n,n
SMILES,Avidin fluor,RGS7-Gao,GSH fluor,RGS16-Gao,RGS8-Gao,RGS4-Gao reg
O=C(Cn1cncn1)N/N=C/c1cccc2ccccc12,n,n,n,n,n,n
O=C(CCn1ccnc1)Nc1ccc2ccccc2c1,n,u,n,n,n,n
COc1ccccc1NC(=O)/C(=C\c1cccs1)NC(=O)c1ccco1,49,u,x,n,n,n
Cc1ccc(-c2nc3sc4c(c3c(=O)n2N)CC(C)(C)OC4)cc1,55,n,n,n,n,n
O=C(NCCN1CCOCC1)c1cc2sccc2n1Cc1ccc(Cl)cc1,52,n,n,n,n,n
CSc1ccccc1NC(=O)CN(C)CC(=O)Nc1c(F)cccc1F,58,n,n,n,n,n
O=C(CSc1nnc2ccccn12)NNC(=O)c1ccc(F)cc1,n,u,n,n,n,n
CSCC(O)Cn1ncc2ccccc2c1=O (stereo not drawn),n,u,x,n,n,n
CSc1snc(SCC(N)=O)c1C#N,n,n,n,n,n,n
O=C(Nc1nc(-c2ccccc2)cs1)c1cccc([N+](=O)[O-])c1,n,13,n,1.7,12,21
Cc1nnc(SCC(=O)N2CCCCC2)n1CC1CCCO1 (stereo not drawn),n,n,94,n,n,n
